Screens as filed in PubChem BioAssay.
The list is not random: actives were taken first. Their share in the collection is about 5%.
TbPYK inhibitor – T. brucei pyruvate kinase inhibition; Q57TT1; TbPYK enzyme, Kinase-Glo Plus ATP luminescence, 45 min; Potency, µM (doses to about 76.8 µM), for inactives: at the highest dose activity, negative = inhibition, usual class: inhibitors; hit rate 0.12% among 410,000; AID 624173; also: potency is read from the fitted curve at half-maximal effect; nearly all actives have a fitted effect of over 50% in size
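Readout: single end-point luminescence (Kinase-Glo Plus, 10 min). Reaction conditions were TbPYK/substrate plus 130 uM ADP, 45 min at RT, pH 7.2 TEA buffer. No-enzyme wells served as controls, and data were normalized before concentration-response fitting.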
HCMV antiviral – human cytomegalovirus inhibition; AID 1259415; hit rate 4.5% among 410,000; activity change, negative = inhibition, % at 57.5 µM; HFF cells, HCMV-luciferase reporter, 72 h; stronger effect = lower value; in the data active = activity change below about -60%; inconclusive = no clear call, values can overlap the other calls; inactive = above about -39%
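Two compound doses tested in HFFs infected with HCMV-luciferase, MOI 1 PFU/cell, 72 h at 37C. Lysate luminescence read with OneGlo; data normalized against buffer-only and 10uM Salinomycin inhibitor controls.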
LmPK inh – LmPK (Leishmania mexicana) enzyme inhibition. Q27686. purified LmPK, Kinase-Glo ATP luminescence, 1 h. Potency, µM (doses to about 57.5 µM), without a hit: top-dose activity change, negative = inhibition, actives largely listed as inhibitors. hit rate 0.37% among 290,000. AID 1721; also: potency is read from the fitted curve at half-maximal effect
Target sequence (Q27686 whole entry, looked up): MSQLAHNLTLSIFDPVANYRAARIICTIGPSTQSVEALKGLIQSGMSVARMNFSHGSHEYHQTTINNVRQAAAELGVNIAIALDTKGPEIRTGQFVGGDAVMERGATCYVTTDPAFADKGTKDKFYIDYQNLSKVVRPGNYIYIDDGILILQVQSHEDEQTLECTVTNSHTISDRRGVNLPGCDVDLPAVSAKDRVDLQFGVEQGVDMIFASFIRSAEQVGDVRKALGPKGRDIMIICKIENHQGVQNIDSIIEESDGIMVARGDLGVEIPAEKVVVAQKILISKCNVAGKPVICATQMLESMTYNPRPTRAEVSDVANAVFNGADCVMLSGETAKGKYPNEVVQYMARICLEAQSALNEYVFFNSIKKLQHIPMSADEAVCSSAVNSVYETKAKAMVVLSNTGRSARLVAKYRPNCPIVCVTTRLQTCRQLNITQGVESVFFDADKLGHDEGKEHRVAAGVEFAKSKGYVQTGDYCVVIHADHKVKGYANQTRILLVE
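Screened at intermediate enzyme activity to detect both inhibitors and activators: LmPK at 0.1 nM, with a 0.5 nM enzyme column as activation reference. PEP 0.5 mM, ADP 0.1 mM; ATP detected by luminescence after 1 h.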
Vaccinia Venus – vaccinia inhibition (Venus reporter); Vaccinia virus Venus reporter expression, fluorescence; Potency, µM (titrated, usually from 36.5 µM), without a hit: at the highest dose activity change, negative = inhibition, actives largely listed as inhibitors; hit rate 0.46% among 330,000; AID 720580; calls by dose curve; tested in A549 cells; also: potency is read from the fitted curve at half-maximal effect; nearly all actives have a fitted effect of over 30% in size
Vaccinia mCherry – inhibitors of vaccinia virus infection (mCherry reporter signal); Vaccinia virus mCherry reporter infection, fluorescence; Potency, µM (titrated, usually from 36.5 µM), for the others: top-dose activity change, negative = inhibition, most hits filed as inhibitors; hit rate 0.63% among 310,000; AID 720579; calls by dose curve; tested in A549 cells; also: potency is read from the fitted curve at half-maximal effect; nearly all actives have a fitted effect of over 35% in size
The depositor's hits bear a star; i = inactive; ? = inconclusive; . = no result shown; [ ] = another dose, or the depositor's remark. Unless noted, calls follow the shape of the dose curve; as a rule, active = well fitted curve in the direction sought with a large enough effect; inconclusive = small, poorly fitted or top-dose-only effect, or another doubt; inactive = no such curve, though single readings can be large; an effect the other way counts as inactive or inconclusive. % is scaled to controls: 0 for no effect and ±100 for the full control effect.

SMILES | TbPYK inhibitor | HCMV antiviral | LmPK inh | Vaccinia Venus | Vaccinia mCherry
O=C(NCCc1c[nH]c2ccccc12)C(=O)NCC(c1cccnc1)N1CCN(c2ccccc2)CC1 (stereo unspecified) | -0.9% | ? | -0.7% | ? | 15.8µM*
COc1ccc(C)cc1-n1c(-c2ccncc2)n[nH]c1=S | 14.1µM* | 22.0 | 10µM* | -6.6% | -12.0%
COc1ccc(C(C(=O)NC2CCCC2)N(CCC(C)C)C(=O)CCC(=O)Nc2cc(C)on2)cc1 (stereo unspecified) | 0.8% | -21.5 | -1.5% | -25.2% | -33.9%
COC(=O)CCNc1n[nH]c(=O)[nH]c1=O | -1.4% | ? | -4.0% | -12.6% | -13.7%
COCCCn1c(C)nnc1SCC(=O)NNC(=O)COc1ccc(Cl)cc1 | 2.5% | 15.8 | 0.5% | 7.7% | -19.7%
COc1ccc(N2C(=O)C3C(C2=O)C(C(=O)c2ccc(Cl)cc2)N2CCCC32)cc1 (stereo unspecified) | ? | -60.1* | 8.8% | 16.9% | -7.9%
Cc1oc2ccc(OC(C(=O)O)c3ccccc3)cc2c1C(=O)O (stereo unspecified) | -9.0% | -4.6 | -1.8% | -7.3% | i
OC1(c2cccc(C(F)(F)F)c2)CCN(c2ncnc3c2[nH]c2ccc(F)cc23)CC1 | 6.1% | -87.2* | 9.5% | 11.2µM* | .
CC1CCC(C(C)C)C(OC(=O)C[n+]2cc(-c3ccc(Cl)cc3)n3c2CCCCC3)C1 (stereo unspecified) | -5.4% | -96.9* | 3.4% | -6.8% | i
O=C(N/N=C/c1ccc[nH]1)c1ccccc1O | -1.2% | -91.8* | -5.2% | -6.7% | -12.6%
O=C(C1CCN(c2ncnc3c2nc2n3CCCCC2)CC1)N1CCN(c2cccc(Cl)c2)CC1 | -2.5% | -91.1* | 0.9% | -18.0% | -8.3%
O=C(CCn1c(=O)[nH]c2ccccc2c1=O)N1CCN(c2ccc(Cl)cc2)CC1 | 5.0% | 8.2 | 5.2% | . | .
CCC(C(=O)Nc1cc(F)ccc1F)n1nc(C)c2c(C)n(-c3ccc(C)cc3)nc2c1=O (stereo unspecified) | -3.9% | -95.3* | 3.4% | -15.3% | -22.3%
O=S(=O)(NCc1ccco1)c1cccc(S(=O)(=O)N2CCCCC2)c1 | -8.1% | 6.7 | 0.3% | -12.0% | i
O=C1NN(c2ccccc2)C(=O)/C1=C\c1ccc(-c2cc([N+](=O)[O-])ccc2O)o1 | ? | -3.4 | 17.8µM* | -5.5% | -14.2%
CS(=O)(=O)NCCNc1ncc(C(F)(F)F)cc1Cl | -15.7% | ? | 0.8% | -13.7% | -21.7%
Cc1c2c(=O)n(-c3nc4ccccc4s3)nc-2cc(O)n1Cc1ccccc1 | 2.9% | . | -10.9% | . | .
COc1ccc(C(=O)CSc2nc3ccccc3n2CC(=O)c2ccccc2)cc1 | 3.0% | -66.4* | 1.8% | -17.7% | -20.0%
COc1ccc(-c2ccc(C(=O)NCc3ccc(F)c(F)c3)c3occc23)c(C)c1 | 6.2% | ? | . | -12.9% | -4.6%
CCCCC(=O)NC(c1ccc(Cl)cc1Cl)c1ccc2cccnc2c1O (stereo unspecified) | -21.2% | -104.1* | 0.1% | ? | ?
O=C(CSc1nnc(-c2cccnc2)o1)Nc1ccc(Br)cc1 | -0.4% | -9.8 | -9.0% | -21.3% | -28.1%
COc1ccc(/C=N/Nc2ccc(C(=O)O)cc2)c(OC)c1OC | -6.2% | 19.6 | 0.8% | -8.4% | -27.6%
Cn1c(=O)n(C)c2cc([N+](=O)[O-])c(N3CCN(S(=O)(=O)c4ccc(C(C)(C)C)cc4)CC3)cc21 | 0.7% | -94.4* | -1.2% | -13.7% | ?
Cc1nc2ccccc2c(=O)n1/N=C/c1ccc2ccccc2c1O | 5.2% | -82.4* | 3.4% | . | .
O=C(Nc1ncccn1)c1cccc(Cl)c1 | 4.0% | 29.4 | . | . | .
SMILES | TbPYK inhibitor | HCMV antiviral | LmPK inh | Vaccinia Venus | Vaccinia mCherry
CCN(CC)S(=O)(=O)c1ccc(NC(=O)CN(c2ccccc2)S(=O)(=O)N(C)C)cc1 | 3.2% | -88.8* | . | -0.8% | -11.3%
CC(C)C[C@@H](CN1CCCC1CN1C(=S)NC[C@@H]1Cc1ccc(O)cc1)N1C[C@H](Cc2ccccc2)N(CC2CCCCCC2)C1=S (stereo partly specified) | 3.9% | -15.0 | . | -27.2% | -24.3%
CCCC(C)NC(=O)CN(c1ccc2c(c1)OCCO2)S(=O)(=O)c1ccccc1 (stereo unspecified) | -17.9% | -5.2 | -0.2% | . | .
CNC(=S)N/N=C/c1cc(C)n(-c2ccc(Cl)c(Cl)c2)c1C | -5.3% | -68.3* | 1.9% | -24.2% | -2.6%
C=CCn1c(C)cc(C(=O)CN2NS(=O)(=O)c3ccccc3C2=O)c1C | -10.8% | -73.8* | -5.3% | -17.6% | -16.6%
O=C(NCCc1ccccc1)c1ccc(CSc2nc3ccncc3n2Cc2ccc(F)cc2)cc1 | -2.0% | -38.9 | . | ? | ?
CCn1c(C(=O)N2CCCC(C(=O)NCCCc3ccccc3)C2)cc2sccc21 (stereo unspecified) | -16.2% | -70.3* | 3.8% | -27.2% | ?
Cn1c(/C=C/c2cccc(Br)c2)nc2ccccc2c1=O | 0.4% | -72.2* | 3.7% | ? | -26.8%
O=C(Nc1ccc(C(F)(F)F)cc1)c1cc(S(=O)(=O)NC2CCCCCC2)ccc1F | 4.6% | -77.6* | . | ? | ?
O=[N+]([O-])c1cccc(/C([O-])=C(/C(=S)Nc2cccc3ccccc23)[n+]2ccccc2)c1 | -7.9% | -0.7 | 3.0% | -3.2% | -16.6%
O=c1c2ccccc2c(C=Nc2cccc(O)c2)c(O)n1-c1ccc2c(c1)OCO2 | 0.3% | -86.1* | 4.0% | -15.2% | .
COc1ccc(NC(=O)CSc2nc(SC)ns2)cc1 | 12.9% | 14.2 | -3.3% | ? | 11.2µM*
CC(C)(C)c1cc(NC(=O)CCl)n(-c2ccccc2)n1 | 0.8% | ? | -3.6% | -3.7% | -1.7%
COc1ccc(-c2csc(C(C)(O)c3cccnc3)n2)cc1 (stereo unspecified) | -8.5% | -68.7* | . | -7.0% | i
c1ccc2c(c1)ccc1ccccc12 | 0.8% | ? | . | -8.6% | i
CCN(NC(=O)C(O)(c1ccccc1)c1ccccc1)C(=O)c1ccccc1 | 2.5% | -5.4 | -0.7% | -3.6% | i
Cc1cccc(NC(=O)CN2CCN(C(=O)C3CCC3)CC2)c1C | -0.9% | 18.7 | . | 1.6% | -9.5%
Cc1cnc2cc([N+](=O)[O-])ccc2n1 | -0.7% | -5.9 | 3.4% | -1.5% | i
CCCCOc1ccc(CSCCNC(=S)Nc2ccccc2)cc1 | -3.6% | ? | -0.1% | -17.9% | -27.0%
Cc1c(-c2cccc(NC(=O)Cc3ccccc3)c2)nc2ncccn12 | 0.4% | -19.4 | . | -12.0%[7.34 µM] | -9.5%[7.34 µM]
Cc1cc(CNC(=O)COc2ccccc2)c2ccccc2n1 | 4.3% | 18.8 | -1.6% | -20.8% | -9.6%
O=C1C=CN(C2OC(CO)C(O)C2O)C(=O)C1 (stereo unspecified) | 2.1% | -73.2* | . | 15.9% | -10.9%
Cc1ccc(-n2c(SCC(=O)Nc3ccc(C(=O)O)cc3)nnc2-c2ccncc2)cc1 | 1.8% | 0.0 | 3.2% | -7.1% | i
